The source made the active and inactive calls.
Columns and labels:
[1] = biological target: Albumin (Bos taurus) (UniProt P02769); experiment: bovine serum albumin binders on microarray, profiling panel, artefact control for SMM control protein annotation, biochemical, small-molecule microarray, Alexa647 label, 635/667 nm fluorescence (AID 1118); details: BSA-A647 binding, fluorescence 635 nm, higher = more signal;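 note: score merges 667 nm emission intensity and signal-to-noise per printed compound spot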
Albumin (Bos taurus), sequence (P02769 whole entry, looked up): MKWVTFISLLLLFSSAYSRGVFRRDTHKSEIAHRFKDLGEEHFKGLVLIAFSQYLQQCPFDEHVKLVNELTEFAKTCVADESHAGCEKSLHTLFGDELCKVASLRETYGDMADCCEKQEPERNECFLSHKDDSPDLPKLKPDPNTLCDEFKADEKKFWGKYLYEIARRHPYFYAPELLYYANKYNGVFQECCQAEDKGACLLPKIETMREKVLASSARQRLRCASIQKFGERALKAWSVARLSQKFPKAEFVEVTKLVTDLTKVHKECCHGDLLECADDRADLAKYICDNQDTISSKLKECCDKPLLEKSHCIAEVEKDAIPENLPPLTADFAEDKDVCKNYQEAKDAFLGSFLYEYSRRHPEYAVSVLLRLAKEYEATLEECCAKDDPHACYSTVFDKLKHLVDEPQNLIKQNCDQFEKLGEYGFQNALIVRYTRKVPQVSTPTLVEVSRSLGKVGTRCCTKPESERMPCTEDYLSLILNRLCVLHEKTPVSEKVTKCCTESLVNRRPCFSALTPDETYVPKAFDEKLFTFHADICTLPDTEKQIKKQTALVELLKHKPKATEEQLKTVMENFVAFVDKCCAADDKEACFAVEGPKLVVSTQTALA

[2] = small-molecule microarray binders of probe aXIP, primary screen, biochemical, NeuroSMM set, 635/667 nm fluorescence (AID 1119); details: higher = more signal, called active from +8 up or from −8 down;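 note: probe is the protein aXip251-270 applied at 1 µg/mL to compound-printed slides; binding of probe to printed compounds measured as 667 nm fluorescence plus signal to noise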
[3] = small-molecule binders of probe aNOTCH3, primary screen, biochemical, small-molecule microarray, 635/667 nm fluorescence (AID 1120); details: higher = more signal;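 note: probe is a biotin-tagged antibody raised against NOTCH3 rather than NOTCH3 protein; score merges spot fluorescence near 667 nm with spot signal to noise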
[4] = small-molecule binders of probe aNOTCH2, primary screen, biochemical, small-molecule microarray, 635/667 nm fluorescence (AID 1121); details: higher = more signal;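 note: score merges feature fluorescence read at 667 nm with its signal to noise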
[5] = biological target: Carbonic anhydrase 2 (Homo sapiens) (UniProt P00918); experiment: CAII small-molecule binders, profiling panel, biochemical, small-molecule microarray, Alexa647-labelled CAII (AID 1122); details: CAII-A647 binding fluorescence, higher = more signal
[6] = COS7 lysate on small-molecule microarray, probe aHis, 635 nm (AID 1123); details: COS7 cell lysate, fluorescence, higher = more signal;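 note: z-score combines 667nm fluorescence intensity with signal-to-noise per printed compound spot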
[7] = compound binding in COS7 lysate, probe aLAP1, primary screen, cell lysate, small-molecule microarray (AID 1124); details: probe aLAP1, fluorescence, higher = more signal;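 note: lysate comes from COS7 cells expressing LAP1 and is applied at 0.3 µg/mL; score merges spot fluorescence near 667 nm with signal-to-noise over triplicate slides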
[8] = tested on: Sam68 (KHDRBS1); experiment: Sam68 small-molecule binders, primary screen, biochemical, small-molecule microarray, 635 nm fluorescence (AID 1125); details: small-molecule microarray binding, higher = more signal;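 note: score merges 667 nm channel intensity with signal to noise over triplicate slides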
[9] = tested on: Chordin-like protein 2 (CHRDL2); experiment: CHRDL2 small-molecule binders, primary screen, biochemical, small-molecule microarray, 635 nm fluorescence (AID 1126); details: small-molecule microarray binding, fluorescence 635 nm; higher = more signal;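 note: printed compound slides probed with Chrdl2 protein at 4 µg/mL for 1 h at 4 C; score merges 667 nm emission intensity with signal to noise over three replicate slides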
[10] = biological target: Concanavalin-A (Canavalia ensiformis) (UniProt P02866); experiment: ConA small-molecule binders, primary screen, artefact control for SMM control protein annotation, biochemical, small-molecule microarray, Alexa647 label, 635 nm (AID 1127); details: ConA-A647 binding fluorescence, higher = more signal;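 note: z combines 667 nm emission intensity with signal-to-noise across three replicate slides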
Concanavalin-A (Canavalia ensiformis), sequence (P02866 whole entry, looked up): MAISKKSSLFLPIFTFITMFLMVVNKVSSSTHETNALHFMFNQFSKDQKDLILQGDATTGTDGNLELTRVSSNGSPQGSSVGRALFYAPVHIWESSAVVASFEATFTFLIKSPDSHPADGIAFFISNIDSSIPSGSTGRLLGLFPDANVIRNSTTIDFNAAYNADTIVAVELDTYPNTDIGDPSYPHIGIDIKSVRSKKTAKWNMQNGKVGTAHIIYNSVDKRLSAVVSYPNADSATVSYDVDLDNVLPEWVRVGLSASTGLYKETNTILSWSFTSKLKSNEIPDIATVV

[11] = anti-His antibody binders, primary screen, artefact control for SMM control protein annotation, biochemical, small-molecule microarray, 635 nm fluorescence (AID 1128); details: anti-His Alexa647 antibody binding, higher = more signal;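 note: score merges feature fluorescence with signal-to-noise for each printed compound spot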
[12] = tested on: Human papillomavirus type 1a E7 protein (residues 1-88); experiment: HPV1a E7 small-molecule binders, primary screen, biochemical, small-molecule microarray, residues 1-88, 635 nm (AID 1129); details: small-molecule microarray binding, fluorescence 635 nm; higher = more signal
[13] = biological target: Focal adhesion kinase 1 (Homo sapiens) (UniProt Q05397); experiment: small-molecule microarray binders of FAK, primary screen, biochemical, 635/667 nm fluorescence, BSA, DTT (AID 1130); details: PTK2 binding, 635 nm fluorescence, higher = more signal;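 note: composite of spot emission at 667 nm and signal to noise over triplicate slides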
Focal adhesion kinase 1 (Homo sapiens), sequence (Q05397 whole entry, looked up): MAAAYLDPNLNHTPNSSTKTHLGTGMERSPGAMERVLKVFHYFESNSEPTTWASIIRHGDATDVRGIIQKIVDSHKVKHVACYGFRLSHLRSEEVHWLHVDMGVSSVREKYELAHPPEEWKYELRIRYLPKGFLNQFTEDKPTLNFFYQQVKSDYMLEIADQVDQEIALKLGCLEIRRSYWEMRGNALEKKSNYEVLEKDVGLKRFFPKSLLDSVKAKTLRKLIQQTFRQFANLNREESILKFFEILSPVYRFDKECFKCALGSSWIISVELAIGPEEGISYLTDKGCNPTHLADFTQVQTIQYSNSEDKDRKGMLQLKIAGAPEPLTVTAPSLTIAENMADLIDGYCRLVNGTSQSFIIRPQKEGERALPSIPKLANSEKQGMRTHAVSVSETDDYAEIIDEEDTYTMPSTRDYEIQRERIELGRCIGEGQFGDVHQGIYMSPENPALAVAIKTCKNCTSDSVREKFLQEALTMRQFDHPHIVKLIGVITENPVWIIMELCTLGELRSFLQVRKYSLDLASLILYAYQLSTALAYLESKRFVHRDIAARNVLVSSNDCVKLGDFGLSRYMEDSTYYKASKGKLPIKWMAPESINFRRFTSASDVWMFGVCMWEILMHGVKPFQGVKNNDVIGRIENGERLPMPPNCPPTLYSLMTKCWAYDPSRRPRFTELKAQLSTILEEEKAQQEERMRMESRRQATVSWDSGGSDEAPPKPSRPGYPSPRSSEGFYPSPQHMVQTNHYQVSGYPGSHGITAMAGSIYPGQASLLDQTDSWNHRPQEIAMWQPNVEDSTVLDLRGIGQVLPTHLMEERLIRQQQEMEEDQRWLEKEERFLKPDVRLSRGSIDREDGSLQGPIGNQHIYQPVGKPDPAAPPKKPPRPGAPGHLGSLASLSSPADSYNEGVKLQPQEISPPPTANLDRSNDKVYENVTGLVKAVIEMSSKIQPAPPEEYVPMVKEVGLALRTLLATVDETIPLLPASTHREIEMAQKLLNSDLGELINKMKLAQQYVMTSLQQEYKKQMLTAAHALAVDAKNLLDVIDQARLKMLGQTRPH

[14] = tested on: Fibrinogen (Alexa647-labelled); experiment: fibrinogen binders on compound microarrays, profiling panel, artefact control for SMM control-protein annotation, biochemical, small-molecule microarray, 635/667 nm fluorescence (AID 1131); details: fibrinogen-A647 binding fluorescence, higher = more signal;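 note: z-score merges 667 nm fluorescence with per-spot signal-to-noise over triplicate slides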
[15] = biological target: Follistatin (Homo sapiens) (UniProt P19883); experiment: follistatin binders on small-molecule microarrays, primary screen, biochemical, small-molecule microarray, 635/667 nm fluorescence (AID 1132); details: FST binding, 635 nm fluorescence, higher = more signal
Follistatin (Homo sapiens), sequence (P19883 whole entry, looked up): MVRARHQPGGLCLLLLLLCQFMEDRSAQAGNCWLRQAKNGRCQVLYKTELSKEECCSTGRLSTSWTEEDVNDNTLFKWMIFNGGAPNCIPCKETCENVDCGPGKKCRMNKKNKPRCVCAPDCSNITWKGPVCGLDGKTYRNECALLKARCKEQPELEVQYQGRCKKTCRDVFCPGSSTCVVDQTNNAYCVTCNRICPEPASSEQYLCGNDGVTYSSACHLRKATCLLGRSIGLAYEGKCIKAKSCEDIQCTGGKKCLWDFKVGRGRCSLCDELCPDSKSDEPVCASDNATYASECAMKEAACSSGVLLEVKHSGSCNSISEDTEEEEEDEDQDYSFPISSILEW

[16] = biological target: Fibroblast growth factor 2 (Homo sapiens) (UniProt P09038); experiment: FGF2 binders on small-molecule microarrays, primary screen, biochemical, small-molecule microarray, 635/667 nm fluorescence (AID 1133); details: small-molecule microarray binding, FGF2, fluorescence 635/667; higher = more signal
Fibroblast growth factor 2 (Homo sapiens), sequence (P09038 whole entry, looked up): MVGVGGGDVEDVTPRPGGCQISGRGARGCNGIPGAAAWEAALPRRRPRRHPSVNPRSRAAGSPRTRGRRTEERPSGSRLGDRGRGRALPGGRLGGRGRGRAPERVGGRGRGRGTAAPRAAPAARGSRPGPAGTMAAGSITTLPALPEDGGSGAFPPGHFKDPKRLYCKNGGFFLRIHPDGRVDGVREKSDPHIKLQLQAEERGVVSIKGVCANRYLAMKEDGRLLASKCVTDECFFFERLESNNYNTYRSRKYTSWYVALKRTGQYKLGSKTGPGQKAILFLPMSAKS

[17] = mitochondrial membrane potential change in A549 cells, profiling panel, cell-based, JC-1 fluorescence, basal, 24 h, 100 nL (AID 1138); details: higher = more signal;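 note: A549 lung adenocarcinoma cells under basal conditions with no added stimulus; test concentration not given here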
[18] = tested on: Lefty1; experiment: Lefty1 binders on small-molecule microarrays, primary screen, biochemical, small-molecule microarray, 635/667 nm fluorescence (AID 1139); details: small-molecule microarray binding, fluorescence 635/667; higher = more signal
[19] = tested on: wheat germ agglutinin (Triticum aestivum), Alexa647-labelled; experiment: wheat germ agglutinin binders on compound microarrays, profiling panel, artefact control for SMM control-protein annotation, biochemical, small-molecule microarray, 635/667 nm fluorescence (AID 1140); details: WGA-A647 binding, 635 nm fluorescence, higher = more signal;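 note: score merges 667 nm feature emission with signal to noise over triplicate slides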
[20] = biological target: Luciferin 4-monooxygenase (Photinus pyralis) (UniProt P08659); experiment: firefly luciferase enzyme inhibitors, primary screen, biochemical, luminescence, purified enzyme, 2006 set (AID 1141); details: SteadyGlo luminescence, 30 min, higher = more signal, called active from +8 up or from −8 down;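 note: cell-free assay with purified firefly luciferase at 100 ng per well in PBS; test concentration not given here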
Luciferin 4-monooxygenase (Photinus pyralis), sequence (P08659 whole entry, looked up): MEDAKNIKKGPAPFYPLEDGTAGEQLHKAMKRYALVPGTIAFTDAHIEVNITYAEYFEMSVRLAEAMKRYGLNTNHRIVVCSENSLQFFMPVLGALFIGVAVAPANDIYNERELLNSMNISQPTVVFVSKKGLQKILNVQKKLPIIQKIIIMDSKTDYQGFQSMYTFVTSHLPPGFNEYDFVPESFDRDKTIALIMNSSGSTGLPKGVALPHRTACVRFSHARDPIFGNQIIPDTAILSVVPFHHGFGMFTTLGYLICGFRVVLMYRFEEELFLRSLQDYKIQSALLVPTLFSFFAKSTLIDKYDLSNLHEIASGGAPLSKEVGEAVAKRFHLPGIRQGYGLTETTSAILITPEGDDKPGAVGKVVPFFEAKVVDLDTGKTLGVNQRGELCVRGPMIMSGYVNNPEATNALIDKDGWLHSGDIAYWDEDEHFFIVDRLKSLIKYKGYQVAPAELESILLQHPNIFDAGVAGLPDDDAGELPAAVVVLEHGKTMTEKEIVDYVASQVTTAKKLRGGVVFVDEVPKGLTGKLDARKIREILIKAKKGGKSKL

| Structure (SMILES) | composite z-score [1] | composite Z-score [2] | composite z-score [3] | composite z-score [4] | composite z-score [5] | composite z-score [6] | composite z-score [7] | composite z-score [8] | composite z-score [9] | composite z-score [10] | composite z-score [11] | composite z-score [12] | composite z-score [13] | composite z-score [14] | composite z-score [15] | composite z-score [16] | z-score [17] | composite z-score [18] | composite z-score [19] | z-score [20] |
| --- | --- | --- | --- | --- | --- | --- | --- | --- | --- | --- | --- | --- | --- | --- | --- | --- | --- | --- | --- | --- |
| CO[C@@H]1C=CCC(=O)N[C@@H](C)C(=O)OC[C@@H](OC)[C@H](C)CCCC(=O)OC[C@H]1C | -0.555 | -0.31 (inactive) | 0.0854 | -0.208 | -1.01 | -1.96 | 0.173 | -0.248 | 1.53 | -0.997 | 2.07 | -1.64 | -0.195 | -1.64 | 1.39 | 0.343 | -0.393 | 1.37 | -0.268 | 1.13 (inactive) |
| CC(C)=CCCC(C)=CCON=C1C[C@@H](O)[C@@H](O)[C@@H]2[C@@H]3C(=O)N(Cc4ccccc4)C(=O)[C@@H]3CC[C@@H]12 | 0.772 | -0.349 (inactive) | -0.0395 | -0.193 | -0.148 | 0.043 | -0.0612 | 0.571 | 1.4 | 0.304 | 0.546 | -0.369 | -0.0506 | -0.266 | 1.07 | 1.44 | 0.071 | 0.894 | -0.0507 | 1.19 (inactive) |
| CCCCC#C[C@@H]1C=C[C@H](OC(C)=O)[C@@H](COC(C)=O)O1 | 0.678 | 0.299 (inactive) | 0.0758 | -0.0698 | -0.0641 | 0.015 | -0.406 | 0.581 | 0.282 | 0.475 | 0.113 | 0.283 | -0.0443 | 0.88 | 0.248 | 0.316 | -0.79 | 0.487 | 0.219 | -1.41 (inactive) |
| O=C1CCCC(C2=CCCCC2=O)C1 (stereo not given) | -0.599 | 0.675 (inactive) | 0.152 | -0.112 | -0.139 | 0.0016 | 0.0781 | -0.532 | 1.06 | -0.719 | -0.496 | -0.624 | 0.26 | -0.67 | 1.01 | 0.567 | 0.475 | 1.02 | -0.397 | -0.242 (inactive) |
| CC(C)(C)N1C(=O)[C@H]2[C@H]3[C@H](O)[C@H](O)CC(=O)[C@@H]3CC[C@H]2C1=O | 0.061 | 0.302 (inactive) | -0.0918 | 0.0811 | 0.113 | 0.113 | 0.102 | 0.0236 | 0.265 | 0.395 | -0.0303 | 0.237 | -0.0066 | -0.642 | 0.539 | 1.08 | -0.662 | 0.49 | 0.138 | 0.166 (inactive) |
| COC(=O)C=CCCc1coc(C=CCNC(=O)OC)n1 | 0.266 | 0.103 (inactive) | 0.482 | 0.16 | 0.492 | 0.32 | 0.146 | 0.654 | 1.34 | -0.0726 | 0.803 | -0.259 | 0.256 | 0.247 | 1.15 | 1.04 | -1.15 | 1.37 | 0.0559 | 0.122 (inactive) |
| CCOC(=O)[C@H](CC(C)C)NC(=O)CCC1CC(OC(=O)NCc2cccc3ccccc23)CC2(CCCC(COC(=O)NCCCN3CCCC3=O)O2)O1 (stereo not given in full) | 0.247 | -0.122 (inactive) | -0.0328 | -0.108 | 0.581 | 0.444 | -0.0183 | 1.29 | 0.256 | 0.832 | 0.551 | 1.06 | 0.205 | 0.634 | 0.745 | 0.737 | -0.754 | 0.925 | 0.662 | 0.974 (inactive) |
| O=C(NN=C1C[C@@H](O)[C@@H](O)[C@@H]2[C@@H]3C(=O)N(C[C@@H]4CCCO4)C(=O)[C@@H]3CC[C@H]12)OCc1ccccc1 | 0.534 | 0.42 (inactive) | 0.0522 | -0.0081 | -0.273 | 0.109 | -0.0716 | -0.534 | -0.187 | 0.305 | -0.0516 | 0.0327 | -0.147 | 0.271 | -0.606 | -0.183 | -0.0539 | -0.793 | 0.717 | 0.304 (inactive) |
| C#CCCCON=C1[C@H]2CCn3c(=O)n(-c4ccccc4)c(=O)n3[C@H]2[C@H](O)[C@@H]2O[C@H]12 | 0.37 | -0.377 (inactive) | -0.0601 | -0.142 | -0.181 | -0.169 | -0.0252 | 0.131 | 0.609 | 0.184 | 0.303 | 0.875 | 0.093 | 0.436 | 0.295 | 0.27 | 0.94 | 0.66 | 0.107 | -1.32 (inactive) |
| C[C@H](ON=C1[C@H]2CCn3c(=O)n(-c4ccccc4)c(=O)n3[C@H]2[C@H](O)[C@@H]2O[C@H]12)c1cn([C@H](CO)Cc2ccccc2)nn1 | 0.426 | -0.285 (inactive) | -0.0788 | -0.0888 | 0.407 | 0.183 | 0.29 | 0.168 | 0.388 | 1.06 | -0.692 | 0.588 | 0.273 | 0.985 | 0.3 | 0.646 | -0.717 | 0.572 | 0.742 | -0.0281 (inactive) |
| O=C1CCCC=C1C(CCc1ccccc1)OC(=O)c1ccc(Br)cc1 (stereo not given) | -0.457 | -0.727 (inactive) | -0.104 | -0.146 | -0.475 | 0.214 | -0.815 | -1.4 | 0.388 | -0.612 | 0.0508 | -0.757 | -0.0417 | -0.612 | 0.0148 | 0.0039 | -0.65 | 0.167 | -0.254 | 0.063 (inactive) |

Reference: PubChem BioAssay
